# Shown are actives, neighbours in structure and some others; about 5.3% of the full set was active somewhere.
# JMJD2A Tudor inh = inhibitors of human JMJD2A Tudor domain | Potency, µM (titrated, usually from 114 µM), inactives show top-dose activity change, negative = inhibition, hits mostly inhibitors | AlphaScreen JMJD2A-Tudor / H3K4me3 peptide binding | O75164 | actives 4.4% (n = 390,000) | AID 504339; note: potency is the fitted concentration of half-maximal effect; % is set by controls: 0 for no effect and ±100 for the full control effect; nearly all actives have a fitted effect of over 50% in size
# CtBP-E1A blk = inhibitors of CtBP/E1A interaction; AlphaScreen GST-E1A/His-CtBP binding, 1536-well; stronger effect = lower value; activity change, % (concentration not given with the values); actives 0.49% (n = 340,000); AID 651724; in the data active = activity change below about -65%; inconclusive = mostly about -30% to -63%; note: % is set by controls: 0 for no effect and ±100 for the full control effect
#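 Steps: dispense buffer (Tris pH 8.0, NaCl 300 mM, TCEP 1 mM, BSA, Tween 20); add 5X protein mix (GST-E1A, His-CtBP, 125 nM each); pin 23 nL compound; 2 h at 37 °C, dark; add 5X beads (50 ug/mL); 1 h; read.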
# Six1-Eya2 blk = blocks human Six1 binding to Eya2; actives 0.56% (n = 360,000); AlphaScreen GST-Six1/His-Eya2 binding, biochemical; stronger effect = lower value; Q15475+O00167; activity change, % (concentration not given with the values); AID 651725; in the data active = activity change below about -65%; inconclusive = mostly about -30% to -63%; note: % is set by controls: 0 for no effect and ±100 for the full control effect
#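 AlphaScreen with GST-Six1 and His-Eya2 (5X mix: 250 nM and 500 nM), glutathione donor and nickel acceptor beads; buffer 50 mM Tris pH 8.0, 300 mM NaCl, 1 mM TCEP; 1 h at 37 C in the dark.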
# HP1b binding inh = inhibitors of HP1-beta chromodomain binding to methylated histone tails. P83916. AlphaScreen HP1-beta / biotin-H3K9me3 peptide binding. Potency, µM (series often up to 114 µM), for the others: top-dose activity change, negative = inhibition, actives largely listed as inhibitors. actives 0.56% (n = 390,000); note: potency is the fitted concentration of half-maximal effect; nearly all actives have a fitted effect of over 70% in size
#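 AlphaScreen: HP1-beta (50 nM) preformed 30 min with biotin-H3(1-18)K9me3 peptide (50 nM) in PBS pH 7.4, 0.01% Tween-20. Compound added for 30 min at RT, then streptavidin donor/nickel chelate acceptor beads (10 ug/mL) for 30 min.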
# TDP1 inh = blocks human tyrosyl-DNA phosphodiesterase 1; AID 485290; Potency, µM (highest dose often 130 µM), for inactives: at the highest dose activity change, negative = inhibition, most hits filed as inhibitors; recombinant TDP1, AlphaScreen DNA substrate cleavage; actives 0.28% (n = 350,000); Q9NUW8; note: potency is the fitted concentration of half-maximal effect; % is set by controls: 0 for no effect and ±100 for the full control effect; nearly all actives have a fitted effect of over 40% in size
#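 Recombinant E. coli-expressed Tdp1 (1 nM) preincubated with compound 15 min at RT, then 5'-biotin/3'-phosphotyrosine-FITC DNA substrate (15 nM) added for 5 min. AlphaScreen beads (10 ug/ml) added, 10 min RT; tyrosine-FITC cleavage read as signal loss.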
# BAZ2B block = BAZ2B (human) inhibition; AlphaScreen BAZ2B-H3K14Ac peptide displacement; Potency, µM (titrated, usually from 114 µM), inactives show top-dose activity change, negative = inhibition, usual class: inhibitors; actives 4.4% (n = 360,000); note: potency is the fitted concentration of half-maximal effect; % is set by controls: 0 for no effect and ±100 for the full control effect; nearly all actives have a fitted effect of over 60% in size
#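 In this displacement format the biotinylated H3(5-23) peptide acetylated at Lys14 serves as ligand at 50 nM, with BAZ2B at 50 nM in PBS pH 7.4 containing 0.01% Tween-20. Donor and acceptor beads are 10 ug/mL final.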
# An asterisk follows results filed as active; ? = inconclusive; · = not tested or not shown; [ ] = remark or other dose. Unless noted, calls come from the whole dose curve; as a rule, active = well fitted inhibition curve with a large enough effect; inconclusive = small, poorly fitted or top-dose-only effect; inactive = no such curve, though single readings can be large or run the other way.
SMILES,JMJD2A Tudor inh,CtBP-E1A blk,Six1-Eya2 blk,HP1b binding inh,TDP1 inh,BAZ2B block
COc1ccc(CCNC(=O)C2(c3cccs3)CCOCC2)cc1,-3.9%,·,·,22.9%,5.2%,1.6%
COc1ccc(/C=C2/SC(=S)N(CCCC(=O)N3CCN(C)CC3)C2=O)cc1,?,-9.7,-18.2,?,9.8%,31.6µM*
CC(C)C(=O)OCc1cn(-c2ccc(Cl)c(Cl)c2)nn1,22.4µM*,1.7,4.6,-4.4%,-8.8%,65.6%
O=C(O)[C@H]1CN(CCCP(=O)(O)O)CCN1,·,·,·,·,13.1%,·
Cc1ccc(-c2nn[nH]n2)cc1Cl,-5.1%,-2.4,-13.7,25.3%,4.1%,89.1µM*
COc1cc(CNn2c(C)n[nH]c2=S)cc(Br)c1OCC(=O)NC(C)(C)C,?,-1.1,0.3,26.0%,·,-7.9%
CC(C)N(Cc1cn[nH]c1-c1ccc(-c2ccccc2)cc1)Cc1nccn1C,56.2µM*,-17.8,-14.5,?,4.8%,56.2µM*
N[C@H](Cc1ccc(Cl)cc1)C(=O)O,·,·,·,·,3.6%,·
Cn1nccc1C(=O)Nc1sc2c(c1C(N)=O)CCCC2,-6.4%,-16.6,-11.5,7.0%,2.4%,-22.8%
COc1ccc(C(=O)NCC(c2ccc(N(C)C)cc2)N2CCc3ccccc32)cc1OC (stereo not drawn),20µM*,·,·,?,11.2%,20µM*
COc1ccc(-c2cc(OC(=O)c3ccc(F)cc3)c3c(C)oc(C)c3c(=O)c2)cc1,·,·,·,·,7.6%,50.1µM*
C#CCCCCCCCCCCCc1ccco1,·,·,·,·,-5.3%[56.1 µM],·
CCOC(=O)c1cn(CC)c2cc(N3CCCCC3)c(F)cc2c1=O,1.3%,-1.3,-1.2,33.8%,·,·
FC(F)(F)c1cccc(N2CCN(c3nc4ccccc4n4cnnc34)CC2)c1,-6.5%,·,·,41.1%,1.0%,2.2%
COc1ccc(Nc2cccc3ccccc23)cc1,56.2µM*,2.5,-0.8,?,13.1%,?
NC(=O)C1CCN(C(=O)c2ccc(NC(=O)c3nsc4ccccc34)cc2)CC1,-14.6%,·,·,15.1%[57 µM],5.4%,2.3%
Cc1ccc(-c2nc(S(=O)(=O)c3ccc(Cl)cc3)c(N3CCCCC3)o2)cc1,-33.7%,·,·,?,2.2%[12.3 µM],?
COc1ccc(N2CCN(C(=O)c3cnn(-c4ccc(OC)cc4)c3C3CCN(C(=O)OC(C)(C)C)CC3)CC2)cc1,-35.6%,·,·,15.0%,5.3%,-12.5%[57.1 µM]
COc1ccc(CN2CC(=O)N(c3ccc(C)c(C)c3)C2=S)cc1OC,56.2µM*,-6.2,-8.2,?,3.7%,-11.2%
COc1cc(C2c3c(-c4ccccc4O)n[nH]c3C(=O)N2Cc2ccco2)cc(OC)c1OC (stereo not drawn),-9.6%,-17.7,-2.1,36.1%,3.9%,-15.2%
O=C(Nc1nc(-c2ccccn2)cs1)c1cc2ccccc2o1,25.1µM*,-68.3*,-77.4*,31.3%,10.3%,22.4µM*
COc1ccc(CNC(=O)c2cc(-c3cccs3)nc3ccccc23)c(OC)c1,-8.2%,·,·,29.4%,-1.8%,1.9%
C(=N\Nc1ccccn1)/c1c[nH]c2ccccc12,?,-8.2,-5.5,-4.2%,8.4%,31.6µM*
O=C(NCCCn1ccnc1)C(=O)NCC(c1ccco1)N1CCN(c2ccccc2)CC1 (stereo not drawn),-6.6%[11.4 µM],1.3,-2.1,39.4%,7.2%,56.2µM*
O=C(CCCCCNc1nc(=S)[nH]c2ccccc12)NCCc1ccc(Cl)cc1,-13.4%,-12.8,?,34.0%,-2.6%,-2.3%
SMILES,JMJD2A Tudor inh,CtBP-E1A blk,Six1-Eya2 blk,HP1b binding inh,TDP1 inh,BAZ2B block
CC(C)(C)c1cc(CN2CCCC(O)C2)c(O)c(C(C)(C)C)c1 (stereo not drawn),?,-3.2,-3.9,8.9%,2.4%,79.4µM*
Cc1c(C(=O)Oc2ccc(Br)cc2)sc2ncn(Cc3ccccc3F)c(=O)c12,14.1%,·,·,9.2%,0.9%,4.6%
COC(=O)/C=C1\SC(N2CCOCC2)=C(c2ccc(OC)cc2)C1=O,-13.2%,8.8,-2.6,-9.4%,-1.2%,44.7µM*
CCSC1=N/C(=C\c2ccc(C(=O)O)cc2)C(=O)S1,-35.5%,6.9,8.7,0.7%,-14.1%,?
O=C1NC(c2cc(Cl)cc([N+](=O)[O-])c2O)Nc2ccccc21 (stereo not drawn),?,1.2,-3.3,-3.6%,8.6%,39.8µM*
CCN(CC)S(=O)(=O)c1ccc2c(c1)c(=O)c(C(=O)NCc1ccc(Cl)cc1)cn2C,-12.3%,·,·,12.2%,2.3%,·
CC(Oc1ccccc1)C(=O)Nc1nc(-c2ccccn2)cs1 (stereo not drawn),20µM*,-86.6*,-67.5*,15.9%,-4.2%,39.8µM*
COC(=O)c1cc2oc3ccccc3c2n1CC(=O)Nc1ccc(F)c(Cl)c1,-5.5%,·,·,21.1%,-2.0%,-2.9%
COc1ccc(-c2cc(C(F)(F)F)n3nc(C(=O)NCc4ccco4)cc3n2)cc1,6.0%,-9.4,-8.5,25.0%,-6.3%,3.7%
COc1ccc(-c2cc(C(=O)Nc3cc(C(F)(F)F)ccc3Cl)no2)cc1,-11.6%,·,·,15.0%,3.6%,5.4%
CCOc1ccc(NC(=S)N(CCc2c(C)[nH]c3ccc(C)cc23)Cc2ccncc2)cc1,25.1µM*,?,-14.2,-19.9%,9.2%,35.5µM*
Cc1cc(SCC(=O)N/N=C/c2ccc(O)cc2O)nc2ccccc12,?,?,?,12.7%,·,-30.1%
c1ccc(C2=Nn3c(nnc3-c3ccccn3)SC2)cc1,-30.5%[57.1 µM],?,?,67.6%,-1.0%,28.2µM*
COc1cc(/C=C2\SC(=Nc3ccccc3)NC2=O)cc(Cl)c1O,?,16.1,-16.6,-13.6%,·,-32.4%
O=[N+]([O-])c1cc(Cl)cc(/C=N/NC(=S)Nc2ccc(S(=O)(=O)N3CCOCC3)cc2)c1O,-35.3%[11.4 µM],-98.1*,-90.6*,22.4µM*,12.3%,2.82µM*
COC(=O)c1ccc(OCC(O)CNCC(c2ccc(OC)cc2)N(C)C)c(OC)c1 (stereo not drawn),1.78µM*,-0.1,4.7,-24.6%,11.4%,50.1µM*
CCN1CCCc2cc(CN(CCN3CCOCC3)C(=S)Nc3cccc(OC)c3)ccc21,50.1µM*,-21.4,?,?,10.5%,14.1µM*
COc1cccc([C@@H]2Oc3ccc(Br)cc3C[C@H]2OC(=O)Nc2ccc(C)c(Br)c2)c1,·,·,·,·,-1.2%,·
COc1ccccc1CNCc1cc(OC)c(OC)c(OC)c1,39.8µM*,3.0,-8.3,70.8µM*,-4.9%,79.4µM*
CC/C(=N/Nc1ccc(Cl)cc1)c1cnnc(SC)n1,?,6.7,-3.0,43.0%,1.2%,-33.2%
